# Shiga toxin inh = Shiga toxin inhibition. Vero cells, Shiga toxin protein synthesis inhibition reporter. AID 2315. inhibition, % at 38.7 µM. 290,000 compounds, 9.2% hits; in the data active means inhibition mostly above about 28%, no sharp cut-off; inactive means mostly below about 43%; further: 0% is about no effect
# AMA1-RON2 inh = disrupts binding of P. falciparum AMA1 to RON2; AlphaScreen AMA1-biotinylated RON2 peptide binding; Potency, µM (series often up to 58.2 µM), for inactives: at the top dose activity change, negative = inhibition, most hits filed as inhibitors; AID 720542; 360,000 compounds, 0.2% hits;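 further: potency means the concentration at half of the fitted maximal effect; 0% = vehicle wells and -100% = peptide control; nearly all actives have a fitted effect of over 45% in size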
#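 AMA1 (3D7) with his tag at 25 nM final met compounds first, then biotinylated RON2 peptide at 25 nM; detection used donor plus acceptor beads, 10 µg/mL apiece, read by AlphaScreen after 30 min at room temperature.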
# Cycloheximide cs = counter-screen for Shiga toxin inhibitors: cycloheximide protein synthesis inhibition; cell reporter, cycloheximide protein synthesis inhibition counterscreen; AID 2314; 300,000 compounds, 12% hits; max response, %; in the data active means max response mostly above about 13%, no sharp cut-off; inactive means mostly below about 14%; further: read at 38.3 µM for the half of the compounds with a filed dose; 0% is about no effect
# AmpC detergent = inhibitors of E. coli AmpC beta-lactamase with detergent; 370,000 compounds, 0.041% hits; Potency, µM (doses to about 114 µM), without a hit: at the highest dose activity change, negative = inhibition, hits mostly inhibitors; P00811; AmpC hydrolysis of nitrocefin, absorbance 480 nm, 0.01% Triton;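 further: potency means the concentration at half of the fitted maximal effect; 0% = no-compound wells and -100% = no-enzyme wells; nearly all actives have a fitted effect of over 25% in size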
# Target sequence (P00811 whole entry, looked up): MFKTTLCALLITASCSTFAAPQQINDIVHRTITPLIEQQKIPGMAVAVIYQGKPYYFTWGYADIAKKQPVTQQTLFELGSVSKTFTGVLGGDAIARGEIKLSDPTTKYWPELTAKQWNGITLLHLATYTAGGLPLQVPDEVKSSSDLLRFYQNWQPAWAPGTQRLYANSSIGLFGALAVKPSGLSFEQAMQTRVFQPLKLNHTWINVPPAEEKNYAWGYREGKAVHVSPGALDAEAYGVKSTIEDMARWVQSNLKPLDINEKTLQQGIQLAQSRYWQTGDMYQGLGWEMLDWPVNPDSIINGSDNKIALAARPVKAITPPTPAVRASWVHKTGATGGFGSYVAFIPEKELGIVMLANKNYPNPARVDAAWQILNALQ
#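 20 mM phosphate pH 7.0 + 0.01% (detergent screen) or 0.0001% Triton X-100; 5.3 nM AmpC reagent; cpd preinc 15 min RT; nitrocefin (800 uM stock) to start; A480 q20 s × 4 min; Activity was normalised to no-enzyme and no-compound control wells.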
# AmpC inh no detg = AmpC beta-lactamase inhibition without detergent; AID 485341; 330,000 compounds, 0.52% hits; Potency, µM (top dose mostly 57.1 µM), without a hit: top-dose activity change, negative = inhibition, usual class: inhibitors; AmpC nitrocefin hydrolysis, absorbance 480 nm, 0.0001% Triton;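 further: potency means the concentration at half of the fitted maximal effect; plate controls were no compound for no effect and no enzyme for full effect; nearly all actives have a fitted effect of over 20% in size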
#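 20 mM phosphate pH 7.0 + 0.01% (detergent screen) or 0.0001% Triton X-100; 5.3 nM AmpC reagent; cpd preinc 15 min RT; nitrocefin (800 uM stock) to start; A480 q20 s × 4 min; Activity was normalised to no-enzyme and no-compound control wells.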
# SARS PLP yeast = inhibitors of SARS-CoV papain-like protease in yeast; S. cerevisiae expressing SARS-CoV PLpro, growth rescue; Potency, µM (series often up to 32.9 µM), for inactives: at the highest dose activity, positive = growth rescue, actives largely listed as activators; 330,000 compounds, 0.19% hits; AID 485353; calls by dose curve; further: potency means the concentration at half of the fitted maximal effect; 0% is about no effect; nearly all actives have a fitted effect of over 55% in size
# Active calls of the source: *; ? = inconclusive; nt = not tested or not shown; + = active, no number. The full list was thinned out, with hits kept by preference. Unless noted, the call rests on the fitted dose curve; in most records, active means well fitted curve in the direction sought with a large enough effect; inconclusive means small, poorly fitted or top-dose-only effect, or another doubt; inactive means no such curve, though single readings can be large; an effect the other way counts as inactive or inconclusive.
SMILES,Shiga toxin inh,AMA1-RON2 inh,Cycloheximide cs,AmpC detergent,AmpC inh no detg,SARS PLP yeast
COC(=O)C1CCCCN1C(=O)c1ccc2oc(C(C)C)nc2c1 (stereo not given),57*,1%,27*,1%,73%,-1%
CC(=O)NCc1ccc(S(=O)(=O)N2CCN(c3ccccn3)CC2)cc1,-1,35%,-3,3%,2%,2%
COc1ccc(OC)c(NC(=O)Cn2cc(C(=O)c3ccc(Cl)cc3)c(=O)c3cc(OC)ccc32)c1,nt,nt,nt,3%,nt,nt
COc1ccccc1N1CCN(C(=O)CN2C(=O)C3CCCCC3C2=O)CC1 (stereo not given),77*,-3%,28*,8%,12%,-1%
O=C(NCc1cccnc1)C1CCCN1S(=O)(=O)c1ccc(Cl)cc1 (stereo not given),-2,3%,-2,8%,2%,-1%
Cc1ccc(C(C)C)cc1OCCCCN1CCCC1,-6,-22%,-3,-2%,40%,-16%
Cc1cc(N)ccc1-c1cc2ccccc2oc1=O,nt,11%,17*,-14%,-14%,0%
Cn1c(-c2ccsc2)c(-c2cccs2)c2cc(-c3cccc4[nH]ccc34)ccc21,nt,-22%,nt,1%,-47%,-1%
Clc1ccc(/C(Cc2nc3ccccc3[nH]2)=N\Nc2ccccc2)cc1,34*,76%,37*,11%,-1%,-7%
CN(C)/C=C/C(=O)/C=C/c1ccc(Cl)cc1,87*,3%,45*,-2%,-41%,-5%
CCc1ccc(NC(=O)c2ccc(NC(=O)C3CCCO3)cc2)cc1 (stereo not given),56*,5%,14*,3%,0%,-5%
COc1ccc2cc(S(=O)(=O)n3cnc(C)c3)ccc2c1,-6,-12%,6,-10%,-1%,1%
CCN1CCN(C(c2cccs2)C(C)NS(=O)(=O)c2ccc(F)cc2)CC1 (stereo not given),-4,6%,-2,?,-13%,8%
O=C(NC1CCN(C(=O)Nc2ccccc2Cl)CC1)c1ccccc1,-18,2%,-2,0%,-11%,-5%
N#CC1(P(=O)(c2ccccc2)c2ccccc2)CCCC1,-9,-3%,6,-6%,7%,-8%
COc1ccc(C(=O)OCC(=O)N2CCC(C)CC2)cc1S(=O)(=O)N1CCOCC1,nt,27%,nt,-25%,-1%,0%
CCOC(=O)C1=C(COC(=O)/C=C/c2ccc(OC)cc2)NC(=O)NC1C (stereo not given),nt,0%,nt,0%,-10%,-3%
COc1ccc(C(=O)COC(=O)/C=C/c2ccccc2)c(OC)c1,nt,13%,nt,5%,-21%,0%
Cc1nn(C)c(=O)n1-c1ccc(Oc2ccccc2)cc1,-7,-4%,11*,-2%,-5%,8%
COc1cc(OC)cc(C(=O)N2CCC(C(=O)NCCc3ccccc3)CC2)c1,nt,-2%,24*,-11%,51%,2%
CC1CC(=O)c2cnc(Nc3ccccc3)nc2C1 (stereo not given),55,1%,48*,-14%,-28%,8%
COCC(=O)N(Cc1cc2cc(OC)ccc2[nH]c1=O)c1ccccc1,34,6%,16*,?,-11%,1%
CCC(Sc1ncnc2sc3c(c12)CCCC3)C(=O)OCC(C)C (stereo not given),nt,nt,nt,14%,nt,nt
CC1=C(C(=O)NC2CCCc3c2cnn3-c2cccc(C)c2C)OCCO1 (stereo not given),-3,6%,8,3%,47%,0%
CNC(=S)N1N=C(c2ccc(C)cc2)CC1c1ccc(OC)cc1 (stereo not given),11,-12%,-2,-9%,-24%,2%
SMILES,Shiga toxin inh,AMA1-RON2 inh,Cycloheximide cs,AmpC detergent,AmpC inh no detg,SARS PLP yeast
Cc1cc2c(=O)n(Cc3ccco3)c(SCC(=O)c3ccc(Cl)s3)nc2s1,29,6%,16*,-1%,28µM*,3%
O=C(c1ccc2nc(Cc3cccc(Cl)c3)oc2c1)N1CCOCC1,69*,-9%,59*,1%,48%,-3%
CCOc1ccc(S(=O)(=O)NCCc2csc3nc(-c4cccc(C)c4)nn23)cc1,nt,nt,nt,1%,nt,nt
NC(=O)c1ccc(NC(=O)c2cnc3ccccc3n2)cc1,80*,1%,37*,-1%,-24%,0%
CN(C)c1cccc(NC(=O)C2Cc3c(-c4cccnc4)ccnc3O2)c1 (stereo not given),nt,0%,nt,nt,nt,nt
c1ccc(Nc2nc(-c3ccccc3)ns2)cc1,82*,8%,52*,-3%,-17%,-3%
O=C(CN1CCC(n2nnc3cc(F)ccc32)CC1)NC1CCCCC1,13,-1%,-2,?,14%,-3%
CNC(=O)c1sc2nc(-c3ccc(OC)cc3)cn2c1C,146*,-10%,86*,-5%,73%,-11%
CCCCc1nc(S(=O)(=O)c2ccc(Cl)cc2)c(N2CCOCC2)o1,34*,2%,27*,-1%,-23%,13%
COC(=O)CNC(=O)c1cccc(-c2ccc(OC)cc2)c1,80*,-5%,36*,8%,38%,-2%
O=c1[nH]c2ccccc2cc1-c1nnn(-c2ccc(F)cc2)n1,49*,0%,23*,3%,-29%,-2%
CN1C(=O)/C(=C\c2ccc(N(C)C)cc2)OC1=S,1,15%,12*,?,-21%,0%
N#CC1(C#N)C(c2ccccc2)OC23CCCCCC2C1(C#N)C(=N)O3 (stereo not given),-10,0%,-5,-7%,-26%,12%
COc1ccc([C@H]2CN(c3ccccc3)C(=O)[C@@H]2CC(=O)Nc2ccccc2)cc1,nt,14%,nt,nt,nt,nt
O=C(N/N=C/c1oc(O)c2ccccc12)c1ccccc1,62*,19%,17,?,-3%,-7%
O=C(NC(=S)Nc1ccccc1F)C1CCCCC1,61,nt,57*,3%,-29%,?
Brc1cc2c(cc1COc1ccc(-c3nn[nH]n3)cc1)OCO2,-49,-1%,30*,-12%,-44%,-34%
CCc1ccc(C(=O)c2cn(CC(=O)Nc3cccc(OC)c3)c3ccc(OC)cc3c2=O)cc1,nt,nt,nt,10%,3%,6%
Fc1ccc(COc2ccccc2CNCc2ccncc2)cc1,-11,-5%,-2,-10%,-14%,3%
C[C@@H]1CN([C@@H](C)CO)C(=O)Cc2cc(NC(=O)Nc3ccc(F)cc3)ccc2O[C@@H]1CN(C)Cc1ccc(Cl)c(Cl)c1,nt,-12%,nt,nt,13%,8%
Cc1ccc(OCCCn2ccnc2)c(Br)c1,33,-24%,20*,4%,16%,nt
NC(=O)Nc1ccc(C(=O)OCC(=O)N2CCc3ccccc3C2)cc1,nt,0%,nt,?,-20%,1%
CC(C)C[C@H]1CNC(=O)C(=O)N1CC1CCN(CCC(C)c2ccccc2)CC1 (stereo not given in full),nt,-8%,nt,nt,nt,nt
Cc1ccc(NC(=O)CSCc2ccc(F)cc2)cc1,76*,21%,51*,-11%,-11%,0%
Cn1cc([N+](=O)[O-])c(C(=O)N/N=C/c2ccccc2)n1,14,13%,0,?,-7%,-2%
O=S(=O)(c1ccc2c(c1)OCCO2)N1CCN(c2cccc(Cl)c2)CC1,11,-12%,1,5%,17%,-8%
